This passage reports outcome and AC50 results from PubChem BioAssay (EPA / NIEHS).

A word on the AC50: it is the concentration giving half of the maximal activity seen.

Each structure is given as a SMILES string. Activity calls are given as the source filed them. How the source made its calls: active means hit-call score of the fitted dose curve at least 0.9, where 1 is the maximum; inactive means score below 0.9.

Experiment [1] can be described thus: BSK_CASM3C_SRB: Viability Assessment in the BioMAP Diversity Plus: CASM3C Assay (AID 2283050).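 Further: total protein by SRB staining as cytotoxicity measure in parallel cultures.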 As to conditions: primary human coronary artery smooth muscle cells.
Read-out in experiment [2]: Thrombomodulin, THBD (gene 7056)
Briefly: BSK_CASM3C_Thrombomodulin: BioMAP Diversity Plus: CASM3C Assay for Thrombomodulin Biomarker Activity (AID 2283051).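 Further: thrombomodulin protein level measured by ELISA 24 h after dosing.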 Conditions: primary human coronary artery smooth muscle cells; actives raise or lower the signal.

Read-out in experiment [3]: Tissue Factor, F3 (gene 2152)
Briefly: BSK_CASM3C_TissueFactor: BioMAP Diversity Plus: CASM3C Assay for Tissue Factor Biomarker Activity (AID 2283052).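 Further: cell surface tissue factor protein level read by ELISA.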 Conditions: primary human coronary artery smooth muscle cells; actives raise or lower the signal.

Read-out in experiment [4]: Interferon-gamma inducible Protein 10 (IP10), CXCL10 (gene 3627)
The experiment in a line: BSK_hDFCGF_IP10: BioMAP Diversity Plus: hDFCGF Assay for Interferon-gamma inducible Protein 10 (IP10) Biomarker Activity (AID 2283053). As to conditions: primary human foreskin fibroblasts; actives raise or lower the signal. A digest of the protocol:
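Human foreskin fibroblast primary cells (hDFCGF system) were dosed with chemical and assayed at 24 h; IP-10 measured by ELISA. Activity fitted bidirectionally relative to DMSO negative control as baseline.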

Read-out in experiment [5]: Urokinase-type plasminogen activator receptor (uPAR), PLAUR (gene 5329)
The experiment in a line: BSK_CASM3C_uPAR: BioMAP Diversity Plus: CASM3C Assay for Urokinase-type plasminogen activator receptor (uPAR) Biomarker Activity (AID 2283054).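 Further: cell-surface uPAR protein level quantified by ELISA.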 Conditions: primary human coronary artery smooth muscle cells; actives raise or lower the signal.

Read-out in experiment [6]: Vascular cell adhesion molecule 1 (VCAM1), VCAM1 (gene 7412)
Briefly: BSK_CASM3C_VCAM1: BioMAP Diversity Plus: CASM3C Assay for Vascular cell adhesion molecule 1 (VCAM1) Biomarker Activity (AID 2283055).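 Further: VCAM-1 protein level quantified by ELISA on the cells.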 Conditions: primary human coronary artery smooth muscle cells; actives raise or lower the signal.

Read-out in experiment [7]: Collagen III, COL3A1 (gene 1281)
The experiment in a line: BSK_hDFCGF_CollagenIII: BioMAP Diversity Plus: hDFCGF Assay for Collagen III Biomarker Activity (AID 2283056). Conditions: primary human foreskin fibroblasts; actives raise or lower the signal. The essentials: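 Cells: human foreskin fibroblasts, primary. Dosing followed by 24 h incubation, then ELISA for collagen III. Both increases and decreases scored relative to DMSO.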

Read-out in experiment [8]: Epidermal growth factor receptor (EGFR), EGFR (gene 1956)
Briefly: BSK_hDFCGF_EGFR: BioMAP Diversity Plus: hDFCGF Assay for Epidermal growth factor receptor (EGFR) Biomarker Activity (AID 2283057). Conditions: primary human foreskin fibroblasts; actives raise or lower the signal. The essentials:
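Primary human foreskin fibroblasts were exposed to compound for 24 h, after which cell-surface EGFR was quantified by ELISA. Activity was fitted bidirectionally against the DMSO negative control as baseline.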

Read-out in experiment [9]: Interleukin-8 (IL8), CXCL8 (gene 3576)
Briefly: BSK_hDFCGF_IL8: BioMAP Diversity Plus: hDFCGF Assay for Interleukin-8 (IL8) Biomarker Activity (AID 2283058). Conditions: primary human foreskin fibroblasts; actives raise or lower the signal. The essentials:
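IL-8 levels from compound-treated primary human fibroblasts were read by ELISA at 24 h, with DMSO serving as baseline for bidirectional fitting.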

Experiment [10] is described as follows: BSK_hDFCGF_Proliferation: Cell Proliferation Assessment in the BioMAP Diversity Plus: hDFCGF Assay (AID 2283059).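 Further: curves fitted for both rise and fall of signal versus DMSO baseline.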 As to conditions: primary human foreskin fibroblasts. A digest of the protocol:
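Total protein read at 560 nm after 0.1% SRB staining of TCA-fixed human skin fibroblasts, […]. Activity is fitted in both directions relative to DMSO as baseline.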

Consider `COCCOCCO`, for which the result in experiment [1], in [2], in [3], in experiment [4], in experiment [5] and in [6] was inactive. In addition, the result in [7], in experiment [8], in experiment [9] and in experiment [10] was inactive.

Take `CC(C)(C)c1ccc(O)cc1`: the result in [1], in experiment [2], in experiment [3], in [4], in experiment [5] and in experiment [6] was inactive. Also, the outcome in experiment [7], in experiment [8], in experiment [9] and in experiment [10] was inactive.

As to `CCOC(=O)c1ccccc1C(=O)OCC`, the outcome in experiment [1], in experiment [2], in experiment [3], in [4], in [5] and in experiment [6] was inactive. For the same compound, the result in experiment [7], in experiment [8], in experiment [9] and in [10] was inactive.

With `CCOc1ccc(C(C)(C)COCc2cccc(Oc3ccccc3)c2)cc1`, the outcome in [1], in experiment [3], in experiment [4], in experiment [5], in [6] and in experiment [7] was inactive. Further, the outcome in experiment [8], in experiment [9] and in experiment [10] was inactive. The concentration at half-maximal activity (AC50) in experiment [2] is 10.7 µM (active).

Take `CSC(C)(C)C=NO`: the outcome in experiment [1], in [2], in [3], in experiment [4], in experiment [5] and in [6] was inactive. Also, the result in experiment [7], in [8], in [9] and in experiment [10] was inactive.

With `O=C(O)C(F)(F)OC(F)(F)C(F)(F)OC(F)(F)F`, the result in experiment [1], in experiment [2], in [3], in experiment [4], in [5] and in [6] was inactive. Besides, the outcome in experiment [7], in experiment [8], in experiment [9] and in experiment [10] was inactive.

Take `Nc1cc2c3c(c1)C(c1ccccc1)=N[C@@H](NC(=O)c1cccnc1)C(=O)N3CC2`: the result in experiment [1], in [2], in [3], in experiment [4], in [5] and in experiment [6] was inactive. Moreover, the outcome in experiment [7], in [8], in [9] and in experiment [10] was inactive.

Regarding `CC(C)Nc1ccc(Nc2ccccc2)cc1`, the concentration at half-maximal activity (AC50) in experiment [1] is 26.3 µM (active); in [2] it was 36.6 µM (active); in experiment [3], 13.4 µM (active); in [4], 5.88 µM (active); in experiment [5] it was 32.9 µM (active); in experiment [6], 27.5 µM (active). For the same compound, the AC50 in experiment [7] was 8.09 µM (active); in [9], 14 µM (active); in experiment [10] it was 0.464 µM (active). In addition, in [8], the outcome was inactive.

For the compound `CCOP(=S)(OCC)SCn1nnc2ccccc2c1=O`, the result in experiment [1], in [2], in experiment [3], in experiment [4], in experiment [5] and in experiment [6] was inactive. The outcome in experiment [7], in [8], in [9] and in [10] was inactive.

Turning to `NC(=O)C(F)(F)C(F)(F)F`, the outcome in experiment [1], in experiment [2], in experiment [3], in experiment [4], in experiment [5] and in [6] was inactive. Moreover, the result in experiment [7], in experiment [8], in experiment [9] and in [10] was inactive.

Turning to `ClC(Cl)=C(c1ccc(Cl)cc1)c1ccccc1Cl`, the AC50 in experiment [1] is 28.2 µM (active); in experiment [3] it was 24 µM (active); in [4], 3.72 µM (active); in experiment [5] it was 32.6 µM (active); in [6] it was 20 µM (active); in experiment [7], 2.45 µM (active). Moreover, the AC50 in [8] was 4.82 µM (active); in [9], 4.15 µM (active); in [10] it was 0.742 µM (active). The outcome in [2] was inactive.

For the compound `CCOP(=S)(OCC)SCSc1ccc(Cl)cc1`, the result in [1], in experiment [2], in experiment [5], in experiment [7], in experiment [8] and in experiment [9] was inactive. Also, in experiment [10], the outcome was inactive. Further, the AC50 is 16.5 µM (active) in [3], 8.28 µM (active) in experiment [4] and 1.6 µM (active) in [6].

`CC(Cl)(Cl)C(=O)O`: the result in experiment [1], in experiment [2], in [3], in experiment [4], in [5] and in experiment [6] was inactive. Besides, the outcome in experiment [7], in experiment [8] and in experiment [9] was inactive. Moreover, the AC50 in experiment [10] is 0.148 µM (active).

For `N#Cc1cc([N+](=O)[O-])ccc1N`, the outcome in experiment [1], in experiment [2], in experiment [3], in experiment [4], in experiment [5] and in experiment [6] was inactive. The outcome in [7], in experiment [8], in experiment [9] and in experiment [10] was inactive.

In the case of `FC(F)(F)C(F)(C(F)(F)F)C(F)(F)C(F)(F)CC1CO1` (stereo not given), the outcome in [1], in experiment [2], in experiment [3], in experiment [4], in [5] and in experiment [6] was inactive. Further, the outcome in experiment [7], in experiment [8], in experiment [9] and in experiment [10] was inactive.

With `Cc1ccc(O)cc1C`, the outcome in [1], in experiment [2], in experiment [3], in [4], in [5] and in experiment [6] was inactive. In addition, the result in experiment [7], in experiment [8], in experiment [9] and in experiment [10] was inactive.

Regarding `COP(N)(=S)OC`, the result in experiment [1], in experiment [2], in [3], in experiment [4], in [5] and in experiment [6] was inactive. The result in experiment [7], in experiment [8], in [9] and in experiment [10] was inactive.

For `CN(C)C(=O)Cl`, the result in experiment [1], in experiment [2], in [3], in [4], in experiment [5] and in experiment [6] was inactive. Besides, the result in experiment [7], in experiment [8], in experiment [9] and in [10] was inactive.

In the case of `Cc1ccc(N)cc1N`, the result in [1], in experiment [2], in experiment [3], in experiment [4], in experiment [5] and in experiment [6] was inactive. Besides, the outcome in [7], in experiment [8], in experiment [9] and in [10] was inactive.

On to `O=[N+]([O-])c1ccccc1`, for which the outcome in [1], in experiment [2], in experiment [3], in experiment [4], in experiment [5] and in [6] was inactive. Moreover, the outcome in [7], in experiment [8], in experiment [9] and in [10] was inactive.
